# Results: the supplement of paper PMC6555819
# Tested on: PPARg:RXRa IVT, anti-PPARg (NR concentration 270 nM, RXRa partner concentration 90 nM)
# Test: PBM binding z-score (relative to random genomic background probes); higher = stronger binding; sequences stand for … in GC…GCGATTGACAGCGTAGAATGAAGG
# How it was run: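 Binding z-scores were set against random background probes. The data came from custom Agilent 4×180K protein-binding microarrays carrying double-stranded probes with 34-nt variable regions, incubated 1 h with ligand-free nuclear receptor dimers. Partner-specific antibodies detected binding, and scanned fluorescence was regression-normalized.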
row,Sequence,PBM binding z-score
1,CTATGTAGGTTAAGGGGGTTATTCAGTTTGAAAG,7.29
2,TCGAGTAGGTTACGGAGGCATTCAGGGATGAAGA,3.05
3,CTATGTAGGTTAAGCGGGTCATTCAGTTTGAAAG,7.09
4,CGATGTAGGTTAAGGGGGTCATTCAGTTTGAAAG,7.49
5,CTATGTAGGTTAAGGGGGCCATTCAGTTTGAAAG,7.17
6,CTATGCAGGTTAAGGGGGTCATTCAGTTTGAAAG,5.58
7,TCGAGTAGGTTACTGGGGCATTCAGGGATGAAGA,6.18
8,CCGACTAGGTTACGAGGGGGCATTCAGTGCGAAT,4.93
9,CCGAGTAGGTTACGAGGGGGCATTCGGTGCGAAT,4.36
10,TCGAGTAGGTTACGGGGGCATTCAGGGATGAAGA,5.99
11,TCGAGTAGGTTACGGGGGCATTAAGGGATGAAGA,6.1
12,CAATGTAGGTTAAGGGGGTCATTCAGTTTGAAAG,7.9
13,CTATGTAGGTTAATGGGGTCATTCAGTTTGAAAG,7.83
14,CCGAGTAGGTTACGAGGCGGCATTCAGTGCGAAT,3.3
15,CCGAGTAGGTTACGAGGGCGCATTCAGTGCGAAT,4.85
16,CTATGTAGGTGAAGGGGGTCATTCAGTTTGAAAG,8.11
17,TCTAGTAGGTTACGGGGGCATTCAGGGATGAAGA,7
18,CCGAGTAAGTTACGAGGGGGCATTCAGTGCGAAT,0.899
19,CTATGTAGGGTAAGGGGGTCATTCAGTTTGAAAG,7.72
20,CTATGTAGGTTAAAGGGGTCATTCAGTTTGAAAG,7.63

row,Sequence,PBM binding z-score
1,CTCTGTAGGTTAAGGGGGTCATTCAGTTTGAAAG,6.03
2,TCGAGTAGGTTACGGGGGCATTGAGGGATGAAGA,6.02
3,CCGAGTAGGTAACGAGGGGGCATTCAGTGCGAAT,3.65
4,CTATTTAGGTTAAGGGGGTCATTCAGTTTGAAAG,6.59
5,CTATGTAGGTTCAGGGGGTCATTCAGTTTGAAAG,4.65
6,TCGAGTAGGTTACGGGCGCATTCAGGGATGAAGA,2.9
7,CTATGTACGTTAAGGGGGTCATTCAGTTTGAAAG,5.2
8,CCGAGTAGGTTCCGAGGGGGCATTCAGTGCGAAT,2.13
9,CTATGTAGGTTAAGGGGGTCATTTAGTTTGAAAG,7.5
10,CCGATTAGGTTACGAGGGGGCATTCAGTGCGAAT,3.4
11,CTATGTAGGTTAACGGGGTCATTCAGTTTGAAAG,7.78
12,TCGAGTAGGTTACGGGGGCATCCAGGGATGAAGA,5.83
13,CCGAGTAGGTTATGAGGGGGCATTCAGTGCGAAT,4.11
14,CCGAGTAGGTCACGAGGGGGCATTCAGTGCGAAT,7.42
15,TCGAGTAGGTTACGCGGGCATTCAGGGATGAAGA,3.32
16,CCGCGTAGGTTACGAGGGGGCATTCAGTGCGAAT,2.43
17,CTATGTAGGTTAAGGGGTTCATTCAGTTTGAAAG,6.85
18,CCGAGTAGGTTACGATGGGGCATTCAGTGCGAAT,3.03
19,TCGAGTAGGTTACGGGGTCATTCAGGGATGAAGA,6.24
